The source of these data is ChEMBL document CHEMBL3988442, “University of Dundee, Small-Polar-MMV Screening Library” (2021).

Holding throughout (set-up): scale not given: direction of the effect not stated beside the values
For assay [1], the target named is Protein translocase subunit SecA (Escherichia coli (strain K12)) (UniProt P10408). Kind of assay: Assay to Identify E. coli SecA ATPase Inhibitors. It is filed as functional. Conditions: 30 µM.
Assay [2] has as its target T1, Ubiquitin-activating enzyme e1, putative (Leishmania donovani (strain BPK282A1)) (UniProt E9BSI1).
T1 sequence (whole entry): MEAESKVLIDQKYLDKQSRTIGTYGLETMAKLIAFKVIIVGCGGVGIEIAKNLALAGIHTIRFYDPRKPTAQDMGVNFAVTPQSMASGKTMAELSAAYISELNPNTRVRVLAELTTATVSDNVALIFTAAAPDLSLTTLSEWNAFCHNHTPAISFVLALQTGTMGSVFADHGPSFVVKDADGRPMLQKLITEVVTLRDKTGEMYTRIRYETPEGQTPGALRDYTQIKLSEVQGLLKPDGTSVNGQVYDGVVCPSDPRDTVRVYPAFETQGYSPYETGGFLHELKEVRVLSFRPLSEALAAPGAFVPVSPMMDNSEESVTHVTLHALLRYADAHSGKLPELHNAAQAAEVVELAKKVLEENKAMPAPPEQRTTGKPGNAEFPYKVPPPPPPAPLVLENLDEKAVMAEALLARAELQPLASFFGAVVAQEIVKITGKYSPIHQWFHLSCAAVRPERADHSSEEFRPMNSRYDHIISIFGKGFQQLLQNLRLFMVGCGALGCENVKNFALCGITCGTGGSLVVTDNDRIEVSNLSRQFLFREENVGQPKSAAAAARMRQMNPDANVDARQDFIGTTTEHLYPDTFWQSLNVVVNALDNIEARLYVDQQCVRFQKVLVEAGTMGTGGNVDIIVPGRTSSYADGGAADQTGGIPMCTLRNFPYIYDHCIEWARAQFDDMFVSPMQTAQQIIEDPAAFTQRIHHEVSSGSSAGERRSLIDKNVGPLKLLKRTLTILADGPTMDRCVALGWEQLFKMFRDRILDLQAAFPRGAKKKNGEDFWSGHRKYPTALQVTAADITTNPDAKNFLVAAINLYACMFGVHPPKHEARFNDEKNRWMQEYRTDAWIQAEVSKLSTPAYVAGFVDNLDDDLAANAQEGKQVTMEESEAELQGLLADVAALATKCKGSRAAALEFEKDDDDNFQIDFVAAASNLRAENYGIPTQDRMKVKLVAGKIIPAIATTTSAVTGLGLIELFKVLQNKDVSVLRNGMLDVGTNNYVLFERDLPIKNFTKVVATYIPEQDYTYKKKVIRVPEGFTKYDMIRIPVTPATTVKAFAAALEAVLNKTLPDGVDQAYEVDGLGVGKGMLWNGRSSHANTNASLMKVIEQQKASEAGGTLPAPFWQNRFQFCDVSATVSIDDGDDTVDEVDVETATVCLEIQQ
Nature of the assay: Leishmania donovani Ubiquitin Activating Enzyme (LdE1). Conditions: 30 µM. Format: functional.

The target in assay [3] is AMP-activated protein kinase, AMPK (Homo sapiens) (UniProt P54646+O43741+P54619+Q9UGJ0+Q9Y478+Q13131+Q9UGI9). Nature of the assay: AMP-dependent Kinase enzyme assay. An in vitro enzyme assay that detects ADP turnover that is directly proportional to AMPK activity. This uses naive AMPK that is activated during the assay with MK-8722. Conditions: 30 µM. Format: functional.

Assay [4] has as its target Sialic acid-binding Ig-like lectin 9 (Homo sapiens) (UniProt Q9Y336). Kind of assay: Hs-Siglec9 ALPHAscreen SOP 20170721. Conditions: 10 µM. For orientation: Alpha assays give light when donor and acceptor beads are brought close together.
A further assay deals with Trypanosoma cruzi. Nature of the assay: Trypanosoma cruzi phosphomannomutase and mannose-1-phosphate guanylyltransferase assay. Conditions: 10 µM. It is filed as functional.
Assay [5] addresses T2, Arginase-2, mitochondrial (Homo sapiens) (UniProt P78540).
T2 sequence (whole entry): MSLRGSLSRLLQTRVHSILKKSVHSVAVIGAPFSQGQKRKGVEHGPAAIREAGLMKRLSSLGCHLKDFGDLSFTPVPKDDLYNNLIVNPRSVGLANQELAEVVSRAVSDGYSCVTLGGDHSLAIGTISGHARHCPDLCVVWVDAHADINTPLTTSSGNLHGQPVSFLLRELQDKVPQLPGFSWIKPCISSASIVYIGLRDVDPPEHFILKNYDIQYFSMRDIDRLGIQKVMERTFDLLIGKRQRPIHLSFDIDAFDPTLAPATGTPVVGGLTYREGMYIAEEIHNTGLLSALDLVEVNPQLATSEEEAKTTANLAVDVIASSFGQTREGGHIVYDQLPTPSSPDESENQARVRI
Nature of the assay: in vitro enzyme assay to detect the production of urea directly proportional to the activity of Arginase II. Also: in the data most compounds retested in dose-response had high values. It is filed as functional. Conditions: 33.3 µM.

Assay [6] addresses T3, Proteasome subunit beta (Trypanosoma cruzi) (UniProt O96673).
T3 sequence (whole entry): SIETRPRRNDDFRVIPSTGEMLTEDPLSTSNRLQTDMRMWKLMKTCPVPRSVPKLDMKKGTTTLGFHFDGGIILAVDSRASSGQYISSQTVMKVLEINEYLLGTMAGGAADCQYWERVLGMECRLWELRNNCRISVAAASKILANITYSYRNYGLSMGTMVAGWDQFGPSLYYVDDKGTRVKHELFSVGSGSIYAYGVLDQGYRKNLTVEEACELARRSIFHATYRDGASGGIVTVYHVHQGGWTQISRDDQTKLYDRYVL
Kind of assay: Trypanosoma cruzi proteasome chymotrypsin-like activity (TcProtChymo) assay. Also: in the data most compounds retested in dose-response had high values. Format: functional. Conditions: 9.37 µM.

Another assay is filed under the species Homo sapiens. Nature of the assay: To identify inhibition of the IFN signalling (Jak-Stat) pathway via expression of an eGFP reporter gene under the control of an IFN-stimulated response element (ISRE) containing MxA promoter. It is filed as functional. Conditions: 30 µM.
Assay [7] deals with T4, Tyrosyl-tRNA synthetase, putative (Trypanosoma cruzi (strain CL Brener)) (UniProt Q4DSP6).
T4 sequence (whole entry): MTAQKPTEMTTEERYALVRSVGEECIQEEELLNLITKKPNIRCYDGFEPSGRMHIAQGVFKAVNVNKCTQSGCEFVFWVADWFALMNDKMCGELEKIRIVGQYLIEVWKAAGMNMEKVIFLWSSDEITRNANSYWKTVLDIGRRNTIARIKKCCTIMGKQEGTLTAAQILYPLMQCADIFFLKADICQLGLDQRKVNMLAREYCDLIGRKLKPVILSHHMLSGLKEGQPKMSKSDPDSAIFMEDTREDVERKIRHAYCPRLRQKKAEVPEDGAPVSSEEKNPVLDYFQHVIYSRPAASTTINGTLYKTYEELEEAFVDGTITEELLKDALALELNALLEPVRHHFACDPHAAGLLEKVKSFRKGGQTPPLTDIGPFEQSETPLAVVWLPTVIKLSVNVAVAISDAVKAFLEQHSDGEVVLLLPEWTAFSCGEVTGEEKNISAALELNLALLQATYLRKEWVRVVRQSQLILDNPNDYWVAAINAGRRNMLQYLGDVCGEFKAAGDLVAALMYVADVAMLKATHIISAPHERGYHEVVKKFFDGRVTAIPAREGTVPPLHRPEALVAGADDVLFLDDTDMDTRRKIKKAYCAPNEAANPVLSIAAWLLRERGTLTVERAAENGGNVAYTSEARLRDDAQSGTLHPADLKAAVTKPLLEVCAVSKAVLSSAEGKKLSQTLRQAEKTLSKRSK
Kind of assay: Trypanosoma cruzi tyrosyl tRNA synthetase (TcYRS) _High Tyrosine SOP. Also: in the data most compounds retested in dose-response had high values. Format: functional. The note with it: 30 µM.

Assay [8] has as its target T4, Tyrosyl-tRNA synthetase, putative (Trypanosoma cruzi (strain CL Brener)). Kind of assay: Trypanosoma cruzi tyrosyl tRNA synthetase (TcYRS) SOP. Format: functional. Conditions: 30 µM.
The target of assay [9] is Chromo domain-containing protein 1 (Saccharomyces cerevisiae (strain ATCC 204508 / S288c) (Baker's yeast)) (UniProt P32657). Kind of assay: ScCHD-1 Enzyme Inhibition Assay. Also: in the data most compounds retested in dose-response had high values. Format: functional. Conditions: 30 µM.

For some of these results: Potency and affinity values are given separately.

Chromo domain-containing protein 1 (Saccharomyces cerevisiae (strain ATCC 204508 / S288c) (Baker's yeast)), sequence (P32657 whole entry, the tested form may be a part): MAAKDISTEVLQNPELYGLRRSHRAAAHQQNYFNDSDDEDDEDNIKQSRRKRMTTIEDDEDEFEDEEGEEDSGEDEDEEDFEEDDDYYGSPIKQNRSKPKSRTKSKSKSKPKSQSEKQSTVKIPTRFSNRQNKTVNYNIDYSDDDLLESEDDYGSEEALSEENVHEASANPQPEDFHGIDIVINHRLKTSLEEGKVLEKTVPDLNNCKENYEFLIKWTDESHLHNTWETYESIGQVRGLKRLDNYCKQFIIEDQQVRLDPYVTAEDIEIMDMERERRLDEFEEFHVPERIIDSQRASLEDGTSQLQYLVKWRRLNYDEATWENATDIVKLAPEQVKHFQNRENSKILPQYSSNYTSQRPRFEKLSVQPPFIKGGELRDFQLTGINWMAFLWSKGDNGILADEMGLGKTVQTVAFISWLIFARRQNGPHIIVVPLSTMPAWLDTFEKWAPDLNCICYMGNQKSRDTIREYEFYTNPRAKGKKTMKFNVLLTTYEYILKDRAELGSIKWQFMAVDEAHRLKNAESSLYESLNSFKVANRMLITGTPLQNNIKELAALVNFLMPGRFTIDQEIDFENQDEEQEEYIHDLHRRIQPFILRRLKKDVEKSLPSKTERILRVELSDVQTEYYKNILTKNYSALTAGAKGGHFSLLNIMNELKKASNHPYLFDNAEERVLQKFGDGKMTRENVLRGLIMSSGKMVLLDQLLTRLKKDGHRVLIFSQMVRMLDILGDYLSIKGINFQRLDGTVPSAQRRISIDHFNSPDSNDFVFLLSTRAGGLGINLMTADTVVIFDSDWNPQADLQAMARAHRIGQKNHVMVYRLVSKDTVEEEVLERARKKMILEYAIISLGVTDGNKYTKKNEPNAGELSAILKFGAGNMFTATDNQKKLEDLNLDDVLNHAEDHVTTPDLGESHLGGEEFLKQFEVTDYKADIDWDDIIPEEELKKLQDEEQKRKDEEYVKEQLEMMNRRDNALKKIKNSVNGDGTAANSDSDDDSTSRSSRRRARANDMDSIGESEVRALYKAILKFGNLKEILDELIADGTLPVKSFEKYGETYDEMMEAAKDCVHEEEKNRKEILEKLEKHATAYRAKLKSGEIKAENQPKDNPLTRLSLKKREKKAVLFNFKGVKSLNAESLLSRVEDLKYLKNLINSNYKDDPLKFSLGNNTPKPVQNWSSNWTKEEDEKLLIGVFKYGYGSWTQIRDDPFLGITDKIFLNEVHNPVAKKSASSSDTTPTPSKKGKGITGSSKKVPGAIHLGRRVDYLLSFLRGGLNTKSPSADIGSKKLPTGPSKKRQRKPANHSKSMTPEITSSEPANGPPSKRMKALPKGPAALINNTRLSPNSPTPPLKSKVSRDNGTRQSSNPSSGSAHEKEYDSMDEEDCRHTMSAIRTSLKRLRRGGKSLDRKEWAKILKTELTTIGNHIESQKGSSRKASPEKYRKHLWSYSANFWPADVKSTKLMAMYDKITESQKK
Protein translocase subunit SecA (Escherichia coli (strain K12)), sequence (P10408 whole entry): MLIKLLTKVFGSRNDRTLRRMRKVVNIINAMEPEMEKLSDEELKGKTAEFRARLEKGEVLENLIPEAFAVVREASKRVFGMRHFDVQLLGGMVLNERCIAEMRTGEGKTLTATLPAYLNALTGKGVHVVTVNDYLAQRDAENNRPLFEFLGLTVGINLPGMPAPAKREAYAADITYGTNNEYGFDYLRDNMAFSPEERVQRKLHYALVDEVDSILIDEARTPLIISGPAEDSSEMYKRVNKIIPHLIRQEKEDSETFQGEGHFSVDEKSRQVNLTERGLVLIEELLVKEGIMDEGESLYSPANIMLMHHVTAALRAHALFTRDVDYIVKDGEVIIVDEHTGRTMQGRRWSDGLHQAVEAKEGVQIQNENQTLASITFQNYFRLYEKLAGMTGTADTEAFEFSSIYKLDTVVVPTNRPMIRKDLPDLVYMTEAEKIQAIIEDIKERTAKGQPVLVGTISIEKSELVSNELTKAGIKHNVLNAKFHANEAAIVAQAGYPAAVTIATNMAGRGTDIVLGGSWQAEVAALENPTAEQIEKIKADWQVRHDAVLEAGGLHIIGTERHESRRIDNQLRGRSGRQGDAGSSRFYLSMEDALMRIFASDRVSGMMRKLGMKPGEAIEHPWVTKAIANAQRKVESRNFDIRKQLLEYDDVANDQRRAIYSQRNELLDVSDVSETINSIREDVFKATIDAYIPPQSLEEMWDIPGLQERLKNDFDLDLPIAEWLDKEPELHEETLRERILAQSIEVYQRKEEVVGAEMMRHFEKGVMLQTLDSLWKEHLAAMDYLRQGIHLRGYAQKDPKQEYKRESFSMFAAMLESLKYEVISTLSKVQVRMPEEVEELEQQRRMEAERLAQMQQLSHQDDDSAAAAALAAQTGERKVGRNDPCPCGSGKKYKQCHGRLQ
Sialic acid-binding Ig-like lectin 9 (Homo sapiens), sequence (Q9Y336 whole entry): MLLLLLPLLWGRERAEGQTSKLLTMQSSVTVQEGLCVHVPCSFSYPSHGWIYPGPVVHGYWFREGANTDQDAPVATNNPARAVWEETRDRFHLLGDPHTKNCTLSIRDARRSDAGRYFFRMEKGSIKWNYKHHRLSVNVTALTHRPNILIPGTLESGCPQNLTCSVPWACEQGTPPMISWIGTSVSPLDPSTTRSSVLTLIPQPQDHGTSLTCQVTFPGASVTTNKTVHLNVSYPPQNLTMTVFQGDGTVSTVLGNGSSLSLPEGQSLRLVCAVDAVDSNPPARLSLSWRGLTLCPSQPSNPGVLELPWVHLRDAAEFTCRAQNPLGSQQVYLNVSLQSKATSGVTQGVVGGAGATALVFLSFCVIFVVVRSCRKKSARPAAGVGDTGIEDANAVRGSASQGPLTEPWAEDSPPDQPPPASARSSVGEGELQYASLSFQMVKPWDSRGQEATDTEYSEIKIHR

With `COc1cc(CNCc2ccnc(N3CCOCC3)c2)cc(Cl)c1OC`, the Percent Effect in assay [1] was -5.46%; in assay [2] it was 16.2%; in assay [3], -4.43%; in [4], 13.4%; in the assay with Trypanosoma cruzi it was 0.0943%; in assay [5] it was -5.21%. The Percent Effect in [6] was 3.78%; in the assay listed under Homo sapiens, 27.8%; in assay [7] it was 5.42%; in assay [8] it was 18.5%; in assay [9], -8.15%.
`CCOc1nnc(CN(C)CC2CCCN2c2cccnn2)s1` (stereo not drawn): the Percent Effect is -2.36% in assay [1]; 7.89% in [2]; -1.61% in assay [3]; -2.87% in assay [4]; 3.41% in the assay on Trypanosoma cruzi; -8.28% in assay [5]. Further, the Percent Effect was 20.2% in assay [6]; -2.35% in the assay listed under Homo sapiens; 3.19% in assay [7]; 10.4% in assay [8]; -4.84% in assay [9].
`Cc1cc(C2CCCN(C(=O)c3cnccn3)C2)ccn1` (stereo not drawn): the Percent Effect in assay [1] was 2.59%; in [2], 6.76%; in assay [3], 5.06%; in assay [4], 0.392%; in the assay with Trypanosoma cruzi, -5.93%; in assay [5], 0.232%. The Percent Effect in assay [6] worked out at 8.27%; in the assay filed under Homo sapiens, 12.6%; in assay [7] it was 2.15%; in assay [8], 3.9%; in [9] it was 6.76%.
With `CCN(Cc1ccc2c(c1)OCCO2)C(=O)NC(C)Cn1ccnc1` (stereo not drawn), the Percent Effect was -0.244% in [1]; 23.4% in assay [2]; -1.99% in assay [3]; -9.3% in assay [4]; -9.74% with Trypanosoma cruzi; 3.56% in assay [5]. Further, the Percent Effect in assay [6] was 10.8%; in the assay listed under Homo sapiens, 19.8%; in assay [7] it was 3.88%; in assay [8], 9.76%; in assay [9], -7.71%.
Turning to `Cn1ccnc1CN1CCN(CCOc2ccccc2C#N)CC1`, the Percent Effect in [1] is -0.0443%; in assay [2], 21.1%; in [3], 4.11%; in [4], -9.14%; in the assay on Trypanosoma cruzi, -3.83%; in [5] it was 5.4%. For the same molecule, the Percent Effect was 5.67% in assay [6]; 18.9% in the assay filed under Homo sapiens; 7.39% in assay [7]; 13.6% in [8]; -1.99% in assay [9].
`CCc1nc(CN(Cc2cccs2)CC2CCCO2)no1` (stereo not drawn): the Percent Effect in assay [1] was -0.473%; in assay [2], -11.4%; in [3], 2.16%; in assay [4] it was 0.0835%; in the assay with Trypanosoma cruzi it was -0.308%; in assay [5], 2.37%. The Percent Effect in assay [6] is 4.29%; in the assay listed under Homo sapiens it was 10.4%; in assay [7] it was -3.12%; in assay [8], 5.06%; in assay [9] it was 3.56%.
Regarding `CCc1nnsc1C(=O)NCCn1nc2ccccn2c1=O`, the Percent Effect was -5.54% in [1]; 18.9% in assay [2]; -7.77% in [3]; 20.2% in [4]; 5.66% in the assay on Trypanosoma cruzi; 4.25% in assay [5]. Besides, the Percent Effect is 8.8% in assay [6]; -0.849% in the assay filed under Homo sapiens; 6.93% in [7]; 18.3% in assay [8]; -9.16% in assay [9].
As for `CC1=N[C@@]2(CC[C@@H]3CN(CC(=O)N(C)C)C[C@@H]32)C(=O)N1CC(C)C`, the Percent Effect in assay [1] was 3.62%; in assay [2], 12%; in assay [3], 42.2%; in assay [4], 1.63%; in the assay on Trypanosoma cruzi, -8.25%; in assay [5], -20.6%. Moreover, the Percent Effect in assay [6] was 9.43%; in the assay listed under Homo sapiens, 24.2%; in [7], 1.06%; in assay [8] it was 0%; in [9], -8.72%.
